Unmarked numbers belong to inactive results.

UniProt Q14517, sequence (Q14517 whole entry): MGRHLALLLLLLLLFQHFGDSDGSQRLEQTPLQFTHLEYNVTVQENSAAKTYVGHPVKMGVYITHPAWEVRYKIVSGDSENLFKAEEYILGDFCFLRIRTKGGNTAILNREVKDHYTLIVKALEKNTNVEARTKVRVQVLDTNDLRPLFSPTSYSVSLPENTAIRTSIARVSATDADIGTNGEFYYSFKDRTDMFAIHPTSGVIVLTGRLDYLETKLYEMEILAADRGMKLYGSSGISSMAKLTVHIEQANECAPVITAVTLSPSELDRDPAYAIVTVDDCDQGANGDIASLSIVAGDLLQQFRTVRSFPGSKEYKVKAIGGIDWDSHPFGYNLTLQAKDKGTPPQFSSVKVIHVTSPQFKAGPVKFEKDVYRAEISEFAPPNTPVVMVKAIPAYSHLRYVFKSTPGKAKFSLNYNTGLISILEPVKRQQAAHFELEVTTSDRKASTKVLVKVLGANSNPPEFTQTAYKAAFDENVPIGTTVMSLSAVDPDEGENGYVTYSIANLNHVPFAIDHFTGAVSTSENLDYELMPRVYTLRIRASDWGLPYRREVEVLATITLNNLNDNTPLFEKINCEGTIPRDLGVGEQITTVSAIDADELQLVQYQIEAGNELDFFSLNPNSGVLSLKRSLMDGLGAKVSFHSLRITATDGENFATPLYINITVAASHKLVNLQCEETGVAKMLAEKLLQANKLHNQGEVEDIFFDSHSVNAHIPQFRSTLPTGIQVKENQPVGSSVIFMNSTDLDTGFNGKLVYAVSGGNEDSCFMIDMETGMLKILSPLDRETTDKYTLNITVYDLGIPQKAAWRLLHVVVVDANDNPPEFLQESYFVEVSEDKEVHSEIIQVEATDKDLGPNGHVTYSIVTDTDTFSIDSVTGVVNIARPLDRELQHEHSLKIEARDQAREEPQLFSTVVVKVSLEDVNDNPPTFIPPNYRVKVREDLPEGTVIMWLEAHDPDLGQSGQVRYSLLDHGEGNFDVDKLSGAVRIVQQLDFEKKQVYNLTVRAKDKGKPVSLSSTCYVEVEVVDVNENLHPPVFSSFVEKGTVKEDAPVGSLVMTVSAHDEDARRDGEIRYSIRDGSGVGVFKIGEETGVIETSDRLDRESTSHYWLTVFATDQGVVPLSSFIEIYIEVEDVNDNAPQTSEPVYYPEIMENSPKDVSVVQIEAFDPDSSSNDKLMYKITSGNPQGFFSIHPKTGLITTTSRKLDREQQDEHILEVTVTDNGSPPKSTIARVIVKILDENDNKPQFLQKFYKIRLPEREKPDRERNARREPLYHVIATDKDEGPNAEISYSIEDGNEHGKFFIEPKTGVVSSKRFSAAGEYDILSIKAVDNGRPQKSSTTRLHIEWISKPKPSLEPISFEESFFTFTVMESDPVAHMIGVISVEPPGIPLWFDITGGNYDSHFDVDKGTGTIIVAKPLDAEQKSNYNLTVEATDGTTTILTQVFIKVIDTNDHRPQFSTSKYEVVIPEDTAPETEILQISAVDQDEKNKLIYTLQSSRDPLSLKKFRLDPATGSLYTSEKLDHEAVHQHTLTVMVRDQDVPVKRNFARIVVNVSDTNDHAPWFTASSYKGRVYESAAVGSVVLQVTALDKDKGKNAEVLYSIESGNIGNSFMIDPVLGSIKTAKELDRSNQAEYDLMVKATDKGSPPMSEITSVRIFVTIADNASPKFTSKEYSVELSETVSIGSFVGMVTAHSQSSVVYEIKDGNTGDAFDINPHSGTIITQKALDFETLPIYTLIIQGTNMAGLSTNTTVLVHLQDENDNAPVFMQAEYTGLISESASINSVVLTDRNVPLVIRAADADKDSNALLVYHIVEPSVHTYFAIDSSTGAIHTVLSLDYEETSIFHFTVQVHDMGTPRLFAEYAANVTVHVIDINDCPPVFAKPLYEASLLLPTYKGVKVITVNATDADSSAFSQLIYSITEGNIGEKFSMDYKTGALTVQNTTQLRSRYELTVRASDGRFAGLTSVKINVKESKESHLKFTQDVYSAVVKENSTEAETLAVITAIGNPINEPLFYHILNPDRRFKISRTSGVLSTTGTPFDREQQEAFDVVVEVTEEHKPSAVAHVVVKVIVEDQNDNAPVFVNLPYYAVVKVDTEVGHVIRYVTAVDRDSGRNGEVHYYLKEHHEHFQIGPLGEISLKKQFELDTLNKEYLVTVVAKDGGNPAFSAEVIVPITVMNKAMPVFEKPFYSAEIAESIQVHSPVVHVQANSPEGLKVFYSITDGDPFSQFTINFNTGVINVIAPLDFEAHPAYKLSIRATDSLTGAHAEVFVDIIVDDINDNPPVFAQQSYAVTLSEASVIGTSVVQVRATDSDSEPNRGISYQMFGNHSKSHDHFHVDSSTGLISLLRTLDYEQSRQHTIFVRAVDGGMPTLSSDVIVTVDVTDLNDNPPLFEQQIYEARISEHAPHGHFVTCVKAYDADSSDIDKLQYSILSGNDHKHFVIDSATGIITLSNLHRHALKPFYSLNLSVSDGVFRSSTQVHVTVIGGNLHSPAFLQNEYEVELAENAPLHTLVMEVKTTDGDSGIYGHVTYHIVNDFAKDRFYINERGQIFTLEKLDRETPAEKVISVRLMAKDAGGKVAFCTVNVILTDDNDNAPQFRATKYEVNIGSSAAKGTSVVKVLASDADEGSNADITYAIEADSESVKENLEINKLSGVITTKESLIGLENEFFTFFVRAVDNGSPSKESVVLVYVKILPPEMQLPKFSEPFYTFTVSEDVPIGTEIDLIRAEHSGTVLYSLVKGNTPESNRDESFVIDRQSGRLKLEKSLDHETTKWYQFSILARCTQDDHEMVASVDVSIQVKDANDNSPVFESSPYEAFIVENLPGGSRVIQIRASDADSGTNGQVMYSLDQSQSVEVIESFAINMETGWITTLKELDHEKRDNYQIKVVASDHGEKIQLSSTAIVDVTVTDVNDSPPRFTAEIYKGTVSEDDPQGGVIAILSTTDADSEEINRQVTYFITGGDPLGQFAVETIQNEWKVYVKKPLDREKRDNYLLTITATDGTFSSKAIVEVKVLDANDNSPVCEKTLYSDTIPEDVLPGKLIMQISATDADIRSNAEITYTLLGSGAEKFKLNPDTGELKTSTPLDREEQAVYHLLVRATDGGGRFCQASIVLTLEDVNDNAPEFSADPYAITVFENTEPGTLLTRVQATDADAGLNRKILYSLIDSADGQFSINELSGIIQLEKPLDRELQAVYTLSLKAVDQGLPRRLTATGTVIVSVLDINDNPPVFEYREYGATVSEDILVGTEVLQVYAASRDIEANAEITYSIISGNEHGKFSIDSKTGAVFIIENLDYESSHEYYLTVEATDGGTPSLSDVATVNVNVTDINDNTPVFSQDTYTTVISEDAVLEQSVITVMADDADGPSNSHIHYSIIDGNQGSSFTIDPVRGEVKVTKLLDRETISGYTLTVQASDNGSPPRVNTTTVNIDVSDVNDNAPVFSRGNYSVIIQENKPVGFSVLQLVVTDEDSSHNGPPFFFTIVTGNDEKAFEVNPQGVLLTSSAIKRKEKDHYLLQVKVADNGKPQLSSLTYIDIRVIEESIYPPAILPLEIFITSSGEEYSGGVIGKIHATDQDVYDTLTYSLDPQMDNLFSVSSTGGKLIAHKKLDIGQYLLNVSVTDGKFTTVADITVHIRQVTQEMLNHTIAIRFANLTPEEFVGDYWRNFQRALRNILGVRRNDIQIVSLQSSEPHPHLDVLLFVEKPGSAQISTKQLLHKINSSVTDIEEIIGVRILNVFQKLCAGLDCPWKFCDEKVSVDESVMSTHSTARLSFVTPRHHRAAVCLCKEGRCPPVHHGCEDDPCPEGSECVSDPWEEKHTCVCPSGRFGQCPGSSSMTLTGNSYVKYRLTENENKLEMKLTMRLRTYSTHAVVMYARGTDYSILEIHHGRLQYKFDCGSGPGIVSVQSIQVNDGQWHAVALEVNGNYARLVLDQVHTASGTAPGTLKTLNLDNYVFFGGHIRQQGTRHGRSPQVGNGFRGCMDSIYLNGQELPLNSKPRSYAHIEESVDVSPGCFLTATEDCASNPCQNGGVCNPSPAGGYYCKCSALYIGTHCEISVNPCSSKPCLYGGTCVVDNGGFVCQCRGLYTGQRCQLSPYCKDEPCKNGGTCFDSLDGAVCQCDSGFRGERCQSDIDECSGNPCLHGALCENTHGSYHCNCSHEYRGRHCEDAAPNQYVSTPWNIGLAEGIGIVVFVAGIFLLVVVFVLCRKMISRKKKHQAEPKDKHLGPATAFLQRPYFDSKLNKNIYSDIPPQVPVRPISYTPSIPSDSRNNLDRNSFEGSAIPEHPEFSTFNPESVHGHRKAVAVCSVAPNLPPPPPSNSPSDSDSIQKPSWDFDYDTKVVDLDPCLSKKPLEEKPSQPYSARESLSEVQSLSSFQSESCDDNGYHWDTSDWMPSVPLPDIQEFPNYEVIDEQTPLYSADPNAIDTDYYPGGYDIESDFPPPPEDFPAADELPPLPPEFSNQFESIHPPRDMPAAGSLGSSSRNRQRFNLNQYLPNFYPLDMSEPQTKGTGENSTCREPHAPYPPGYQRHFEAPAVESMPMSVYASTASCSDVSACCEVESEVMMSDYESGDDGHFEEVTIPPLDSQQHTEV
UniProt P08670, sequence (P08670 whole entry): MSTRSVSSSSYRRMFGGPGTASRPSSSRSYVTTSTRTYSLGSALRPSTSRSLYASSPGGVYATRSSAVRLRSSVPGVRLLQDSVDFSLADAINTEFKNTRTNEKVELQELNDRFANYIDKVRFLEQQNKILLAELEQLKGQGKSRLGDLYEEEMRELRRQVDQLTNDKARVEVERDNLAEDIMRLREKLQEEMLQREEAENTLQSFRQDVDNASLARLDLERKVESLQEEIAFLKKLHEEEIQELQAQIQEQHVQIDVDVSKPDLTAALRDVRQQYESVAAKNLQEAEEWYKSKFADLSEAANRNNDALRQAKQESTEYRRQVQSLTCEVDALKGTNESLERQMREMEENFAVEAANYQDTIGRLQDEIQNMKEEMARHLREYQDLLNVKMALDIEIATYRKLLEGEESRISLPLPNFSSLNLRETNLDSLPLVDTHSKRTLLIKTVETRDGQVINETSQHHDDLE

Compound in this assay: C#CCNC(=O)CCSSCCC(=O)NCCc1ccc(C=O)c(C=O)c1
In words: lysine labeling ratio R10:1 (500 µM / 50 µM probe), SILAC-ABPP in living cells; higher = lower intrinsic lysine reactivity toward the probe, active = 2 or less. The conditions noted are these: HeLa; probe concentrations 500 vs 50 µM. The essentials:
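Living SILAC light and heavy HeLa cells in PBS at room temperature were treated with an alkyne-tagged, disulfide-linked lysine probe at 50 µM or 500 µM, with forward and reverse label swaps. The mixed lysates were clicked to biotin-azide, digested with trypsin, captured on neutravidin, released with DTT, alkylated and run by LC-MS/MS on a TIMS-TOF Pro. R for each lysine is the filtered median high-probe/low-probe MS1 peptide ratio, taken again as the median over forward and reverse replicates. Any value above 20 is set to 20.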
For “RPSA (lysine site: K52) (UniProt P08865)”, the “lysine labeling ratio R10:1” value is 1.63 (active).

Turning to “FAT1 (lysine site: K1542) (UniProt Q14517)”, the “lysine labeling ratio R10:1” value was 2.78.

As to “DYNC1H1 (lysine site: K2286) (UniProt Q14204)”, the “lysine labeling ratio R10:1” value was 1.93 (active).

Consider “FRAS1 (lysine site: K380) (UniProt Q86XX4)”, for which the “lysine labeling ratio R10:1” value is 2.25.

Regarding UniProt Q96JJ7 (lysine site: K119), the “lysine labeling ratio R10:1” value was 3.06.

Turning to “KIRREL (lysine site: K410) (UniProt Q96J84)”, the “lysine labeling ratio R10:1” value was 2.51.

For “APOB (lysine site: K1642) (UniProt P04114)”, the “lysine labeling ratio R10:1” value was 2.17.

For the target “LGALS1 (lysine site: K64) (UniProt P09382)”, the “lysine labeling ratio R10:1” value is 3.47.

For the target F2 (lysine site: K384) (UniProt P00734), the “lysine labeling ratio R10:1” value is 4.42.

On to “PDIA3 (lysine site: K433) (UniProt P30101)”, for which the “lysine labeling ratio R10:1” value is 2.21.

As for “SPTBN1 (lysine site: K1459) (UniProt Q01082)”, the “lysine labeling ratio R10:1” value is 0.588 (active).

For the target “TCP1 (lysine site: K126) (UniProt P17987)”, the “lysine labeling ratio R10:1” value is 2.14.

Turning to “FAT1 (lysine site: K2562) (UniProt Q14517)”, the “lysine labeling ratio R10:1” value is 1.58 (active).

As to “TMEM109 (lysine site: K46) (UniProt Q9BVC6)”, the “lysine labeling ratio R10:1” value is 3.23.

For “VIM (lysine site: K373) (UniProt P08670)”, the “lysine labeling ratio R10:1” value was 7.19.

Consider “VIM (lysine site: K439) (UniProt P08670)”, for which the “lysine labeling ratio R10:1” value is 8.7.

Turning to UniProt Q9NYQ6 (lysine site: K316), the “lysine labeling ratio R10:1” value is 3.81.

With UniProt P05106 (lysine site: K98), the “lysine labeling ratio R10:1” value was 1.59 (active).

Regarding “FAT4 (lysine site: K3828) (UniProt Q6V0I7)”, the “lysine labeling ratio R10:1” value is 5.8.

Consider “CACNA2D1 (lysine site: K586) (UniProt P54289)”, for which the “lysine labeling ratio R10:1” value was 2.9.

Take “SLC3A2 (lysine site: K245) (UniProt P08195)”: the “lysine labeling ratio R10:1” value was 5.72.

Consider “PAICS (lysine site: K261) (UniProt P22234)”, for which the “lysine labeling ratio R10:1” value was 0.93 (active).

With “FLNA (lysine site: K1375) (UniProt P21333)”, the “lysine labeling ratio R10:1” value was 2.93.

The values above are taken from the supplement of paper PMC11001985.
